# This is a sample that favours compounds with a hit; in the whole collection about 19% have one here.
# Gal4-VP16 FLuc: counter-screen for ROR gamma inhibitors: Gal4-VP16 reporter; Drosophila S2 Gal4-VP16 UAS-luciferase, luminescence, 20 h; Potency, µM (top dose mostly 53.6 µM), inactives show top-dose activity, negative = inhibition, most hits filed as inhibitors; 310,000 tested, 3.5% active;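 further: Gal4-VP16 expression switched on by copper sulfate through the metallothionein promoter; nearly all actives have a fitted effect of over 50% in size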
# TDP1 cell noCPT: qHTS for Inhibitors of human tyrosyl-DNA phosphodiesterase 1 (TDP1): qHTS in cells in absence of CPT; DT40 Tdp1-/- hTDP1 cells, no CPT, ATP luminescence, 48 h; Potency, µM (doses to about 46.2 µM), without a hit: top-dose activity change, negative = growth inhibition, most hits filed as inhibitors; 420,000 tested, 15% active; further: nearly all actives have a fitted effect of over 55% in size
#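 Luminescent ATP content (CellTiter-Glo) served as the growth readout. Knockout chicken DT40 cells expressing human TDP1 were exposed to compounds without camptothecin for a minimum 48 hr at 37 °C.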
# DT40 TDP1 CPT: DT40-hTDP1 cell growth loss with CPT; chicken DT40 Tdp1-/-;hTDP1 cells + 20 nM CPT, ATP luminescence, 48 h; Potency, µM (highest dose often 46.2 µM), for inactives: at the highest dose activity change, negative = growth inhibition, most hits filed as inhibitors; 420,000 tested, 12% active; AID 686979; further: nearly all actives have a fitted effect of over 55% in size
#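 Chicken DT40 Tdp1-/- cells stably complemented with human TDP1 were seeded at 400 cells/well in medium containing 20 nM camptothecin, exposed to pin-transferred compounds, and grown at 37 °C for at least 48 hr. Viability was read as ATP luminescence.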
# RORgamma inh: inhibitors of mouse ROR gamma transcriptional activity; P51450; Drosophila S2 Gal4-RORgamma UAS-luciferase reporter, 20 h; Potency, µM (highest dose often 53.6 µM), without a hit: at the top dose activity change, negative = inhibition, actives largely listed as inhibitors; 310,000 tested, 5.4% active; further: nearly all actives have a fitted effect of over 60% in size
#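 Read-out: Photinus luciferase luminescence; inhibitors lower reporter signal. Insect Schneider cells with Gal4-ROR gamma fusion under metallothionein promoter, UAS reporter; 700 uM final copper sulfate induction, 20 hr, ambient temperature.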
# TDP1 inh: inhibitors of human tyrosyl-DNA phosphodiesterase TDP1. Q9NUW8. recombinant TDP1, AlphaScreen DNA substrate cleavage. Potency, µM (doses to about 130 µM), for inactives: top-dose activity change, negative = inhibition, usual class: inhibitors. 350,000 tested, 0.28% active. AID 485290; further: nearly all actives have a fitted effect of over 40% in size
# Target sequence (Q9NUW8 whole entry, looked up): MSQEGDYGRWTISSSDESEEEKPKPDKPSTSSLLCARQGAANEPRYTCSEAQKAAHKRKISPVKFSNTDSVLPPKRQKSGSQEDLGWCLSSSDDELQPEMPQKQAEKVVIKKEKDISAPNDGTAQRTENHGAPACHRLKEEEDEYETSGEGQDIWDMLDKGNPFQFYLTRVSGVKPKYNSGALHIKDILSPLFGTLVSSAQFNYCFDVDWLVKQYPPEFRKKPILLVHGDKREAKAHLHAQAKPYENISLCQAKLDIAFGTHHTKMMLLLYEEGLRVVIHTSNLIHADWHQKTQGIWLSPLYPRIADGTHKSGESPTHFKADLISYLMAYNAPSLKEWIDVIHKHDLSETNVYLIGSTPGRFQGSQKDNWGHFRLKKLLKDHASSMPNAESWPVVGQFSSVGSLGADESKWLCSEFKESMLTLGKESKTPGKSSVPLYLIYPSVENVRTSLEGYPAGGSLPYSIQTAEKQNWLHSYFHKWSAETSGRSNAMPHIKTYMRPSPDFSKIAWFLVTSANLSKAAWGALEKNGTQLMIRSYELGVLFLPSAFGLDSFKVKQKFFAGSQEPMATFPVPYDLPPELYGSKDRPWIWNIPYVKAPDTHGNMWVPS
#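 Steps: enzyme plus compound, 15 min RT; add biotin/phosphotyrosine-FITC oligonucleotide (15 nM final), react 5 min; add donor/acceptor beads (10 ug/ml final), 10 min; read AlphaScreen. Tdp1 at 1 nM final.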
# An asterisk follows results filed as active; ? = inconclusive; / = no result given; [ ] = another dose, or the depositor's remark. The call rests on the fitted dose curve; in most records, active means well fitted curve in the direction sought with a large enough effect; inconclusive means small, poorly fitted or top-dose-only effect, or another doubt; inactive means no such curve, though single readings can be large; an effect the other way counts as inactive or inconclusive. On the % scale 0 is the no-effect control and ±100 the full control effect; potency means the concentration at half of the fitted maximal effect.
SMILES,Gal4-VP16 FLuc,TDP1 cell noCPT,DT40 TDP1 CPT,RORgamma inh,TDP1 inh
COc1ccc(CN(C)CC(=O)Nc2ccccc2C(F)(F)F)cc1,2.3%,?,?,-27.0%,-1.8%
COc1ccc(S(=O)(=O)N2CCOC23CCN(S(=O)(=O)c2c(C)cc(C)cc2C)CC3)cc1,/,16.4µM*,?,/,-10.7%[0.505 µM]
O=C(NCCCN1CCCC1=O)c1c(O)nc2ccccn2c1=O,1.6%,-5.6%,-17.2%,-11.8%,2.3%
CCCOc1cc(C)c(S(=O)(=O)NCCOC)cc1C,1.5%,?,25.9µM*,7.4%,7.7%
CCCOc1ccc(CSCCNC(=S)Nc2ccccc2)cc1,?,23.1µM*,25.9µM*,2.82µM*,2.7%
O=c1cc2c(n[nH]1)-c1ccccc1CC2,5.6%,-2.4%,-4.7%,-17.5%,/
COc1ccc(NS(=O)(=O)c2cc(N)ccc2N2CCCC2)cc1,/,?,?,/,6.1%
COc1ccccc1Cc1c(-c2ccc(OC)c(OC)c2)nc2ccc(C)cn12,/,23.1µM*,?,/,/
Cc1cccc(NC(=O)c2ccc(NC(=O)c3ccccc3Br)cc2)c1,-0.8%,?,?,-9.7%,0.9%
Cc1ccc(C(=O)Nc2cccc(-c3nc(CNC(=O)c4cccc(C)c4C)c(C)o3)c2)s1,/,20.6µM*,23.1µM*,/,/
CCCNS(=O)(=O)c1ccc(NC(=O)c2ccccn2)cc1,?,-24.7%,?,-3.9%,5.3%
Cc1cccc([C@@H](NC(=O)OC(C)(C)C)C(=O)OC(C)(C)C)c1,/,-13.1%,-25.4%,/,-4.6%
COCCn1c(=O)[nH]c2cc(C(=O)N3CCN(c4cccc(Cl)c4)CC3)ccc2c1=O,-21.0%,9.2µM*,23.1µM*,?,11.8%[0.0935 µM]
CC1(c2ccc(Cl)cc2)CC(C)(C)N(C(=O)c2cccc(F)c2)c2ccccc21 (configuration not stated),/,18.4µM*,?,/,-0.4%[12.3 µM]
O=C(CCCn1c(=O)c2sccc2n(Cc2c(F)cccc2Cl)c1=O)NCc1ccccc1,/,16.4µM*,?,/,-2.7%
COc1ccc(-n2c(-c3ccc(C)cc3)n[nH]c2=S)cc1,3.16µM*,?,?,1.41µM*,5.6%
Cc1ccc([C@H]2C[C@@H](n3cc(C4CC4)nn3)[C@H](O)CN2C(=O)c2cccs2)cc1,/,-17.1%,0.3%,/,/
O=C(Oc1cccc(C(=S)N2CCOCC2)c1)c1ccc([N+](=O)[O-])cc1[N+](=O)[O-],?,-15.8%,-21.7%,-26.1%,7.0%
CN(C)c1ccc(/C=C2\C(=O)/C(=C/c3ccc(N(C)C)cc3)c3ccccc32)cc1,/,7.08µM*,?,/,/
CN(Cc1ccccc1)c1ncnc2sccc12,?,11.6µM*,?,?,2.3%[0.0935 µM]
Cc1ccc(NC(=O)C(C)OC(=O)/C=C/c2ccccc2)cc1 (configuration not stated),12.2%,?,?,-7.9%,4.2%
O=C(O)CN1C(=O)/C(=C/c2ccccc2Br)Oc2ccccc21,0.4%,2.2%,0.5%,1.9%,/
CNC(=S)N(Cc1ccc(Cl)cc1)Cc1cccs1,7.0%,16.4µM*,?,-16.7%,-2.6%
CCOC(=O)C1CCCN(C(=O)c2cc(Cl)ccc2NC(=O)C2=C(C)OCCS2)C1 (configuration not stated),-0.5%,-12.6%,-10.9%,1.5%,-0.1%
COc1ccc2cc1Oc1ccc(cc1)C[C@H]1c3c(cc4c(c3Oc3cc5c(cc3OC)CCN(C)[C@@H]5C2)OCO4)CCN1C,-11.9%,5.8µM*,6.51µM*,?,13.3%
CCOC(=O)c1cccc(NC(=O)C2CCN(S(=O)(=O)c3ccc4c(c3)oc(=O)n4C)CC2)c1,/,20.6µM*,?,/,-1.3%
CSc1nnc2n(C)c3c(c(=O)n12)C1(CCCC1)Cc1ccccc1-3,-0.4%,25.9µM*,?,-1.9%,3.1%
Cc1nc(-c2cccs2)sc1C(=O)NN,?,-2.2%,-2.8%,?,0.0%
COCC(=O)Nc1cc(C(=O)N2CCCC(C(C)=O)C2)cc2nc(-c3ccccc3)n(C)c12 (configuration not stated),/,1.3%,5.0%,/,/
Cc1ccc(C(=O)Nc2ccc3nc(N4CCCCC4)cc(C)c3c2)cc1F,/,23.1µM*,?,/,-3.4%

# Compound activity deposited in PubChem BioAssay by National Center for Advancing Translational Sciences (NCATS).
